Measured values reported in PubChem BioAssay (NCI).
This is part of a sample that, as a whole, favours compounds with a hit. Of some 79,000 tested, about 15% had one in any assay. Unmarked numbers belong to inactive results. Activity calls are given as the source filed them. No stated cut-off is given here; in the data, active means growth inhibition above about 70%; inactive means the rest.

Tests used:
[1] = NCI Yeast Anticancer Drug Screen. Data for the rad50 strain (AID 155);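 further: 0% = growth of vehicle-only cultures of the same strain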; conditions: S. cerevisiae rad50 strain growth inhibition, hits give high values
Method in brief: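 Vehicle-treated cultures provide the reference for the growth inhibition reported for compound-exposed, repair-deficient yeast.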

[2] = NCI Yeast Anticancer Drug Screen. Data for the mec2-1 strain (AID 157); conditions: S. cerevisiae mec2-1 strain, hits give high values
Method in brief: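 Using mec2-1 yeast: add compound, measure growth, express inhibition versus vehicle-treated cultures.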

[3] = NCI Yeast Anticancer Drug Screen. Data for the sgs1 mgt1 strain (AID 161);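 further: 0% = growth of cultures given vehicle only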; conditions: S. cerevisiae sgs1 mgt1 strain, hits give high values
Method in brief: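 This yeast growth screen uses a strain with defined DNA-repair lesions; compound-treated growth is compared with vehicle-treated growth.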

[4] = NCI Yeast Anticancer Drug Screen. Data for the cln2 rad14 strain (AID 165);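 further: 0% = growth equal to vehicle treated cultures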; conditions: S. cerevisiae cln2 rad14 strain, hits give high values
Method in brief: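 Yeast strain cln2 rad14, bearing defects in cell cycle control and DNA repair, serves as the test system; values reflect growth inhibition compared with vehicle.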

[5] = NCI Yeast Anticancer Drug Screen. Data for the bub3 strain (AID 167); conditions: S. cerevisiae bub3 mutant strain, hits give high values
Method in brief: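 Mutant yeast screening strain plus compound; vehicle-treated cultures serve as the 0% inhibition reference.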

[6] = NCI Yeast Anticancer Drug Screen. Data for the mlh1 rad18 strain (AID 175); conditions: S. cerevisiae mlh1 rad18 strain growth inhibition, hits give high values
Method in brief: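 Steps: expose repair-defective yeast to compound; measure growth; express inhibition against vehicle-treated controls.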

[7] = at 5.0 µM (retest, dose inferred, filed as 0.5)
[8] = at 50.0 µM (retest, dose inferred, filed as 5.0)

SMILES	growth inhibition [1, 7] [%]	growth inhibition [1, 8]	growth inhibition ([1]; at 50.0 µM)	growth inhibition [2, 7] [%]	growth inhibition [2, 8]	growth inhibition ([2]; at 50.0 µM)	growth inhibition [3, 7] [%]	growth inhibition [3, 8]	growth inhibition ([3]; at 50.0 µM)	growth inhibition [4, 7] [%]	growth inhibition [4, 8]	growth inhibition ([4]; at 50.0 µM)	growth inhibition [5, 7] [%]	growth inhibition [5, 8]	growth inhibition ([5]; at 50.0 µM)	growth inhibition [6, 7] [%]	growth inhibition [6, 8]	growth inhibition ([6]; at 50.0 µM)
CN(C)CCNc1ccc([N+](=O)[O-])c2nc3ccccc3c(N)c12	-34	-7%	-1.9%	-37	6%	-40.8%	34	-24%	45.9%	-17	0%	8.55%	-8	12%	-7.15%	-53	-10%	65.8%
COc1ccc(N2CCN(CC(O)COc3cc4c(c5c3CCCC5)CCCC4)CC2)cc1 (stereo not given)	15	98% (active)	45.4%	17	98% (active)	99% (active)	22	97% (active)	54.7%	6	98% (active)	84.2% (active)	13	97% (active)	92% (active)	9	96% (active)	77.6% (active)
COc1ccc2c(c1)CCC1OC(c3cccnc3)OC21 (stereo not given)	-1	18%	65.8%	-19	-4%	36.9%	-3	8%	75.8% (active)	-5	11%	55%	10	25%	30.6%	-10	-15%	70.9% (active)
CCC(N)(CO)CO	7	67%	3.65%	5	8%	8.3%	2	11%	9.7%	5	12%	71.5% (active)	3	14%	44.1%	2	8%	-30.2%
O=C(/C=C(/c1ccccc1)P(=O)(c1ccccc1)c1ccccc1)c1ccccc1	-2	97% (active)	97.9% (active)	-15	97% (active)	98.6% (active)	-5	97% (active)	98.8% (active)	-4	71% (active)	97.8% (active)	-5	86% (active)	97.8% (active)	15	99% (active)	98.6% (active)
N#Cc1ccc(OC(=O)Nc2c(Cl)cccc2Cl)cc1	46	41%	80.4% (active)	36	42%	82.2% (active)	44	53%	86.2% (active)	34	45%	83.9% (active)	31	70% (active)	84.3% (active)	47	50%	83.5% (active)
Nc1cc(F)cc(F)c1[N+](=O)[O-]	4	21%	41%	4	22%	0.45%	1	18%	53.3%	-1	6%	-15.4%	-1	19%	-1.5%	7	26%	79.7% (active)
Cc1ccc(NC(=O)/C(CC(=O)c2sc(Nc3ccc(Cl)c(Cl)c3)nc2C)=N\Nc2ccc([N+](=O)[O-])cc2[N+](=O)[O-])c(C)c1	1	97% (active)	97.7% (active)	-4	96% (active)	98.3% (active)	5	93% (active)	94.5% (active)	0	98% (active)	97.1% (active)	-10	99% (active)	96.8% (active)	5	96% (active)	96.8% (active)
O=C1COC(=O)/C1=C\C=C\c1ccccc1	5	55%	95.6% (active)	8	84% (active)	91% (active)	13	78% (active)	99% (active)	1	94% (active)	95.4% (active)	-5	43%	97.2% (active)	2	68%	99% (active)
N#CS/C(Cl)=C(/C(Cl)=C(Cl)Cl)[N+](=O)[O-]	5	99% (active)	84.8% (active)	18	99% (active)	70.7% (active)	-3	98% (active)	87.4% (active)	-5	98% (active)	48.6%	-21	99% (active)	85.7% (active)	-15	99% (active)	81.2% (active)
